Bioassay records deposited in PubChem by National Center for Advancing Translational Sciences (NCATS).
Hits are enriched below; roughly 2.5% of the tested compounds scored in any of these assays.
POLK inh – qHTS for Inhibitors of Polymerase Kappa. 400,000 tested, 0.53% active. DNA polymerase kappa (Homo sapiens), Q9UBT6. purified Pol kappa, fluorescent DNA synthesis assay, 10 min. Potency, µM (highest dose often 107 µM), without a hit: top-dose activity, negative = inhibition, usual class: inhibitors; further: on the % scale 0 is the no-effect control and ±100 the full control effect
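Kinetic fluorescence readout at 0 and 10 min followed reaction start with substrate at 50 nM final. Beforehand, enzyme (10 nM Pol kappa) stood 15 min with compound at room temperature; buffer-only wells were negative controls.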
APEX1 inh – qHTS Assay for Inhibitors of the Human Apurinic/apyrimidinic Endonuclease 1 (APE1) | DNA repair nuclease/redox regulator APEX1 (Homo sapiens), P27695 | recombinant APE1, TAMRA/BHQ-2 abasic DNA cleavage fluorescence | Potency, µM (titrated, usually from 65.8 µM), inactives show at the highest dose activity change, negative = inhibition, actives largely listed as inhibitors | 350,000 tested, 0.35% active | AID 2517, 2012;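 further: plate controls were vehicle for no effect and reference inhibitor for full effect; nearly all actives have a fitted effect of over 55% in size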
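Endonuclease cleavage of a quenched abasic-site DNA duplex (50 nM) by APE1 (0.75 nM) was tracked by TAMRA dequenching. Compounds were preincubated with enzyme 15 min at room temperature; data normalized to buffer-only and DMSO wells plus NSC13755 control.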
Pol iota inh – qHTS for Inhibitors of Polymerase Iota; Pol iota fluorescent replication assay, 10 min; Potency, µM (series often up to 115 µM), inactives show at the top dose activity, negative = inhibition, hits mostly inhibitors; 390,000 tested, 1% active; DNA polymerase iota (Homo sapiens), Q9UNA4
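Pol iota at 10 nM preincubated 15 min with compounds at room temperature; reaction started with fluorescent substrate, 50 nM final. Fluorescence read kinetically at 0 and 10 min; buffer-only wells as negative control.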
L3MBTL1 block – qHTS Assay for the Inhibitors of L3MBTL1; AlphaScreen L3MBTL1–H3K9me1 peptide binding; Potency, µM (top dose mostly 57.1 µM), for inactives: top-dose activity, negative = inhibition, usual class: inhibitors; 230,000 tested, 0.66% active; further: on the % scale 0 is the no-effect control and ±100 the full control effect; nearly all actives have a fitted effect of over 60% in size
Target sequence (Q9Y468 whole entry, looked up): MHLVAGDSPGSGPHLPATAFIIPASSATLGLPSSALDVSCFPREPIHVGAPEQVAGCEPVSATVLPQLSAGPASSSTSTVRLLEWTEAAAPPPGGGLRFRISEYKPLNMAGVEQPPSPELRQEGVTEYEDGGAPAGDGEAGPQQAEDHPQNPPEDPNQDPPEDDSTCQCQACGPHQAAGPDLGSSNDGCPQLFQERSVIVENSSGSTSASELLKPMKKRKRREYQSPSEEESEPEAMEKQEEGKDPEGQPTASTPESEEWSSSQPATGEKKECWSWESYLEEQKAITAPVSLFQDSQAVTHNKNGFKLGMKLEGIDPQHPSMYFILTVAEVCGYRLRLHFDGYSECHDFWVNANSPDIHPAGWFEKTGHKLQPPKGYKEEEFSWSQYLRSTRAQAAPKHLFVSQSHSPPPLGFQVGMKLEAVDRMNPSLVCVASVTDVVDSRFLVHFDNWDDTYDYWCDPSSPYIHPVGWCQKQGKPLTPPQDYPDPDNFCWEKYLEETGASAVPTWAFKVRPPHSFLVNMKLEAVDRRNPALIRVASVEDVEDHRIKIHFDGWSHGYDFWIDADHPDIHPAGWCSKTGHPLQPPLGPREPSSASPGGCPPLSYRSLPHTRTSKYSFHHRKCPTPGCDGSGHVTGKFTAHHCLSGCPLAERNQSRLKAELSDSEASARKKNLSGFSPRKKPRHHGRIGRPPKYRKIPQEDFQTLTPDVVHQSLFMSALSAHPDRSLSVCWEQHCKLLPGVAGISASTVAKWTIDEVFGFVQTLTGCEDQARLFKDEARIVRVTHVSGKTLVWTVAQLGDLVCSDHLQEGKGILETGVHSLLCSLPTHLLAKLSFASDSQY
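Displacement of a biotinylated histone H3(1-15) peptide monomethylated at Lys9 (75 nM) from L3MBTL1 (50 nM) was measured by AlphaScreen after a 30 min room-temperature compound incubation; cefsulodin titration served as intraplate control.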
POLH inh – qHTS for Inhibitors of Polymerase Eta | recombinant Pol eta, fluorescent DNA replication assay | 390,000 tested, 1.2% active | Potency, µM (highest dose often 114 µM), without a hit: top-dose activity change, negative = inhibition, actives largely listed as inhibitors | AID 588591, 2011 | DNA polymerase eta (Homo sapiens), Q9Y253; further: on the % scale 0 is the no-effect control and ±100 the full control effect
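Pol eta at 10 nM preincubated with compounds 15 min at room temperature; reaction started with fluorescent substrate (50 nM final) and read kinetically at 0 and 10 min.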
Pol beta inh – qHTS Assay for Inhibitors of DNA Polymerase Beta. Potency, µM (highest dose often 114 µM), for the others: top-dose activity change, negative = inhibition, most hits filed as inhibitors. 340,000 tested, 1.3% active. P06746. Pol beta primer extension/strand displacement, fluorescence kinetic. AID 485314, 2010; further: on the % scale 0 is the no-effect control and ±100 the full control effect
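Preincubation: enzyme (10 nM) with compound, 15 min, RT. Reaction: substrate added to 50 nM final. Reads: 0 and 10 min. Analysis: normalized, Hill fit.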
* hit, by the source's call; [ ] = another dose, or the depositor's remark. The call rests on the fitted dose curve; in most records, active means well fitted curve in the direction sought with a large enough effect; inconclusive means small, poorly fitted or top-dose-only effect, or another doubt; inactive means no such curve, though single readings can be large; an effect the other way counts as inactive or inconclusive. Potency means the concentration at half of the fitted maximal effect.

Results for Cc1ccc(S(=O)(=O)NCc2ccncc2)cc1 ?
POLK inh: 6.9%; APEX1 inh: 5.3%; Pol iota inh: 2.7%; POLH inh: -11.8%; Pol beta inh: 3.7%

How did Cc1nc2cncnc2n(-c2ccccc2)c1=O do in these assays?
POLK inh: -4.1%[60.1 µM]; APEX1 inh: 3.2%

Results for Oc1ccc(CNc2ccccc2F)c2cccnc12 ?
POLK inh: 2.5%; APEX1 inh: 57.6%; Pol iota inh: 4.0%; L3MBTL1 block: 8.91µM*; POLH inh: -14.9%; Pol beta inh: 5.3%

What do the screens show for `Cc1ccc(CNC(=O)CCCCCn2c(=O)c3sccc3n(CC(=O)C(C)(C)C)c2=O)cc1`?
POLK inh: 4.3%; Pol iota inh: 35.7%; Pol beta inh: 22.7%

Results for COc1ccc([C@]23Cc4cc(OC)c(OC)cc4C(O2)C2=C(CC(C)(C)CC2=O)O3)cc1 ?
APEX1 inh: -8.9%[12.4 µM]; Pol beta inh: 22.9%[22.9 µM]

What do the screens show for `Cc1ccc(Oc2ccc3c(c2)C(=O)N(c2ccc(S(=O)(=O)Nc4nccs4)cc2)C3=O)cc1`?
POLK inh: -44.8%; APEX1 inh: 20.6%; Pol iota inh: inconclusive; L3MBTL1 block: -20.6%; POLH inh: 89.1µM*; Pol beta inh: -9.1%

What do the screens show for `CC1=NN(c2nc(-c3ccc(F)cc3)cs2)C(=O)C1`?
POLK inh: -23.5%; APEX1 inh: -0.7%; Pol iota inh: inconclusive; L3MBTL1 block: 7.8%; POLH inh: -2.9%; Pol beta inh: 0.0%

What do the screens show for `O=C(CNC(=O)/C=C/c1ccco1)N=Nc1c(O)[nH]c2ccccc12`?
POLK inh: 6.7%; APEX1 inh: 8.44µM*; Pol iota inh: -4.5%; POLH inh: -11.2%; Pol beta inh: 8.91µM*

How did Cc1sc2ccccc2[n+]1CC(=O)c1ccc(F)cc1 do in these assays?
POLK inh: -18.1%; Pol iota inh: 25.7%

Results for COc1ccc(Oc2nc(-c3ccccn3)ncc2OC)cc1 ?
POLK inh: -13.1%; APEX1 inh: -5.8%; Pol iota inh: 5.4%; L3MBTL1 block: inconclusive; POLH inh: 7.6%; Pol beta inh: 17.6%

Results for COc1ccc(S(=O)(=O)N2CCCCCC2)cc1C(=O)N(C)CC(=O)Nc1ccccc1Br ?
POLK inh: -10.8%; APEX1 inh: 12.4%; Pol iota inh: 26.7%; L3MBTL1 block: -1.4%; POLH inh: -6.1%

How did CCN(c1ccc(C)c(C)c1)S(=O)(=O)c1ccc2c(c1)CCN2C(=O)CCC(=O)O do in these assays?
POLK inh: 8.2%; APEX1 inh: -0.5%; Pol iota inh: 7.0%; POLH inh: -11.6%; Pol beta inh: 89.1µM*

How did CCn1c(SCC(=O)Nc2ccc(OC)c(OC)c2)nc2c(c1=O)SCC2 do in these assays?
POLK inh: -2.8%; APEX1 inh: -11.0%; Pol iota inh: 7.2%; POLH inh: -2.0%; Pol beta inh: 2.5%

Results for O=C(NNC(=O)C1C2CCCCC21)c1coc(=O)c(Br)c1 (configuration not stated) ?
POLK inh: inconclusive; APEX1 inh: inconclusive; Pol iota inh: 44.7µM*; POLH inh: 50.1µM*; Pol beta inh: inconclusive

Results for OCCN=c1cc(-c2ccccc2)oc2ccc(Cl)cc12 ?
POLK inh: -7.5%; APEX1 inh: -6.4%; Pol iota inh: inconclusive; L3MBTL1 block: 14.1%; POLH inh: 2.4%; Pol beta inh: 89.1µM*

How did Cc1ccc(S(=O)(=O)N2CCCC2C(=O)NCc2ccccc2Cl)cc1 (configuration not stated) do in these assays?
POLK inh: -7.7%; APEX1 inh: -0.7%; Pol iota inh: 8.2%; L3MBTL1 block: 43.7%; POLH inh: -4.5%; Pol beta inh: 14.0%

Results for C=CCn1c(SCC(=O)c2ccc(O)c(O)c2)nnc1-c1cccc(OC)c1 ?
POLK inh: 31.6µM*; APEX1 inh: -24.4%; Pol iota inh: inconclusive; L3MBTL1 block: inconclusive; POLH inh: 11.2µM*

What do the screens show for `COc1ccc(CCNc2c3ccccc3nc3ccccc23)cc1OC`?
POLK inh: inconclusive; APEX1 inh: inconclusive; Pol iota inh: inconclusive; L3MBTL1 block: 1.5%; POLH inh: inconclusive; Pol beta inh: 6.31µM*

What do the screens show for `COc1ccccc1/C=C1\SC(=S)N(NS(=O)(=O)c2ccccc2)C1=O`?
POLK inh: -16.9%; APEX1 inh: 70.8%; Pol iota inh: -18.6%; POLH inh: inconclusive; Pol beta inh: -18.9%

How did CCOC(=O)c1noc2nc(C)n(CC(=O)NC(C)CC)c(=O)c12 (configuration not stated) do in these assays?
POLK inh: -6.6%[60.1 µM]; Pol iota inh: 12.6%; POLH inh: -12.2%; Pol beta inh: 0.0%

What do the screens show for `O=C(Cc1ccc(S(=O)(=O)N2CCCC2)s1)N1CCOCC1`?
POLK inh: -13.4%; APEX1 inh: -8.6%; Pol iota inh: inconclusive; L3MBTL1 block: -3.4%; POLH inh: inconclusive; Pol beta inh: 44.7µM*

What do the screens show for `COc1ccc(S(=O)(=O)NC(C)C(=O)NCc2ccncc2)cc1C` (configuration not stated)?
POLK inh: -7.3%; APEX1 inh: -1.7%; Pol iota inh: 88.4%; POLH inh: -13.5%; Pol beta inh: -0.3%

How did CCCOC(=O)c1cc(-c2ccc(/C=C3/C(=O)N(C)C(=O)C(C#N)=C3C)o2)ccc1Cl do in these assays?
POLK inh: -17.3%; Pol iota inh: inconclusive; POLH inh: 25.1µM*

What do the screens show for `Oc1c(Cl)cc(Cl)cc1/C=C/c1ccc2cccc(O)c2n1`?
POLK inh: -15.5%; APEX1 inh: -3.9%; Pol iota inh: 22.7%; L3MBTL1 block: -18.5%; POLH inh: -28.2%; Pol beta inh: 28.2µM*
